According to PubChem BioAssay:
Values without a mark were called inactive. Calls of active or inactive are those of the source. Unless noted, no stated cut-off is given here; in the data, active means inhibition above about 44%; inactive means the rest.

Experiments:
[1] = StAR promoter reporter inhibitors, counter-screen for LRH-1 inverse agonist project, cell-based, luminescence, high throughput (AID 651611; in the data active means inhibition above about 28%); settings: StAR promoter luciferase reporter counterscreen, at 3.6 µM, stronger effect = higher value
[2] = molecular target: Nuclear receptor subfamily 5 group A member 2 (Homo sapiens) (UniProt O00482); assay: NR5A2 activity suppression in reporter cells – cell-based, luminescence, confirmation (AID 651613; in the data active means inhibition above about 42%;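 further: HEK293T cells co-transfected with LRH-1 and StAR promoter luciferase reporter; 0% = vehicle wells and 100% = parental cells lacking receptor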); settings: cell-based LRH-1 luciferase reporter, inverse agonism; at 3.6 µM; stronger effect = higher value
Chain of Nuclear receptor subfamily 5 group A member 2 (Homo sapiens) (O00482 whole entry, looked up): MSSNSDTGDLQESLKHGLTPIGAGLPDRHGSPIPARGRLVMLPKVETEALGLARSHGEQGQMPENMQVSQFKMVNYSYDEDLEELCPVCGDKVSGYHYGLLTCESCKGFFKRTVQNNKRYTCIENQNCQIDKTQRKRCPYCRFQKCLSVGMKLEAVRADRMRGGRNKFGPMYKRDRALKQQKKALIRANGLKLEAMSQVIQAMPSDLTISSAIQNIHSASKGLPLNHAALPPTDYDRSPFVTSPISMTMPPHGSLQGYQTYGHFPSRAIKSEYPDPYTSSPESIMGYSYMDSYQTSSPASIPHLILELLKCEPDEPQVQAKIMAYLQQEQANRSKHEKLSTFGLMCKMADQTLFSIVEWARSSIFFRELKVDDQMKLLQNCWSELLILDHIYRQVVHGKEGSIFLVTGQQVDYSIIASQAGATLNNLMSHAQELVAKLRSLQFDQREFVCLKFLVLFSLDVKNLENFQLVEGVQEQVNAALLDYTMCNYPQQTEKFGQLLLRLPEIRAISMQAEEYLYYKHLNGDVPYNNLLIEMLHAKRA

[3] = molecular target: Steroidogenic factor 1 (Homo sapiens) (UniProt Q13285); assay: inverse agonism at SF1 nuclear receptor – cell-based, luminescence, high throughput, counter-screen for LRH-1 inverse agonist project (AID 651614); settings: cell-based SF1 luciferase reporter, at 3.6 µM, stronger effect = higher value;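 further: cells cotransfected with StAR promoter reporter and SF1 expression vector; 0% = vehicle on cells with receptor and 100% = vehicle on cells lacking receptor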
Chain of Steroidogenic factor 1 (Homo sapiens) (Q13285 whole entry, looked up, the tested form may be a part): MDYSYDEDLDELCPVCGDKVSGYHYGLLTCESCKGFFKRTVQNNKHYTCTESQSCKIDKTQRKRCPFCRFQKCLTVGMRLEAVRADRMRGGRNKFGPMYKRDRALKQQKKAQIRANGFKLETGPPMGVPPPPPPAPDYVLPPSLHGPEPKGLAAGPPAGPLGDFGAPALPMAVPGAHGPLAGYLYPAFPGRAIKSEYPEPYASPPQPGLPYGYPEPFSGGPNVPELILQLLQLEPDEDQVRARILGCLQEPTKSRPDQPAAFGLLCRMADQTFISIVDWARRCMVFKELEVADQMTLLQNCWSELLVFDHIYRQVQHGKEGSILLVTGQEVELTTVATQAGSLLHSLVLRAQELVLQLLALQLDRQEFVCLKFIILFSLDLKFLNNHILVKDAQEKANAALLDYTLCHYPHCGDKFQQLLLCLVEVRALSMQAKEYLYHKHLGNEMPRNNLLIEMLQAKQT

[4] = compounds suppressing VP16-driven luciferase signal – cell-based, luminescence, high throughput, counter-screen for LRH-1 inverse agonist project (AID 651615; in the data active means inhibition above about 33%); settings: Gal4-VP16 luciferase reporter cells, at 3.6 µM, stronger effect = higher value

SMILES | inhibition [1] | inhibition [2] | inhibition [3] | inhibition [4]
CCN(CC)CC(=O)Nc1ccc(-c2nc3cc(NC(=O)CN(CC)CC)ccc3o2)cc1 | -9.81% | 42.5% (active) | 39.6% | -0.95%
CC(C(=O)N1CCCc2c1c(=O)oc1ccc(O)cc21)N1CCc2ccccc2C1 (stereo not drawn) | 3.35% | 48.5% (active) | 32.4% | -3.51%
CC(C)[C@H](NC(=O)OCc1ccccc1)C(=O)OCC(=O)Nc1ccc(N2CCOCC2)cc1 | 10.9% | 59.9% (active) | 59.2% (active) | -0.29%
O=C(c1ccc(=O)n(Cc2ccccc2)n1)N1CCN(C/C=C/c2ccccc2)CC1 | 2.26% | 52.9% (active) | 28% | 5.07%
Cc1ccc(NC(=O)COC(=O)CCC2CCCC2)c(Br)c1 | 5.75% | 40.9% | 46.2% (active) | -5.49%
Cc1nc(C)c(-c2csc(Nc3cccnc3)n2)s1 | -12.1% | 41.5% (active) | 35.4% | -47.9%
COc1cccc(COC(=O)C2CC(=O)N(Cc3ccco3)C2)c1OC (stereo not drawn) | 12% | 30.3% | 31% | -7.19%
Cc1sc2ncnc(NCCc3ccc(S(N)(=O)=O)cc3)c2c1C | 14.7% | 53% (active) | 54.6% (active) | 50% (active)
COc1ccc(NC(=O)CSc2nc(N)c(-c3ccccc3)c(=O)[nH]2)cc1 | 9.25% | 63.2% (active) | 57.5% (active) | -7.75%
C=CC(=O)Nc1ccc(Br)cc1 | 20.7% | 41% | 51.4% (active) | -1.85%
Nn1c(SCC(=O)Nc2c(F)cc(F)cc2Br)nnc1C1CCCCC1 | 6.71% | 38.9% | 27.5% | -6%
COc1cc(F)c(C2=CC(=O)CC(C)(C)C2)cc1F | -6.98% | 43.9% (active) | 34.5% | -13.9%
COc1ccc(CNC(=O)c2cccc3c(-c4cnn(C)c4)coc23)cc1OC | 12.8% | 46.2% (active) | 46% (active) | 36.4% (active)
O=C(CCl)Nc1cccc(Oc2cnccn2)c1 | 37.1% (active) | 69% (active) | 64.9% (active) | -26.5%
COc1ccc(C[C@@H]2OC3(C=CC(=O)C=C3)O[C@H]2Cc2ccc(OC)cc2)cc1 | 37.5% (active) | 68.4% (active) | 66% (active) | 70.6% (active)
COc1ccc(-c2cc(NC=O)c3ncc(-c4ccc(C(C)=O)cc4)n3c2)cn1 | 41.6% (active) | 66% (active) | 59% (active) | -15.1%
Cc1c(C(C)C)c(=O)n(-c2ccc(S(=O)(=O)NC3CCCCC3)cc2)n1C | 23.7% | 60.6% (active) | 62.1% (active) | 47.9% (active)
CSc1nc(SCC(=O)NCc2ccco2)c2c3c(sc2n1)COC(C)(C)C3 | 6.43% | 54.7% (active) | 57.6% (active) | 3.39%
CC(=O)C1=C(c2cccc([N+](=O)[O-])c2)N(C(C)=O)n2c(C)nnc2S1 | 5.25% | 58.4% (active) | 50.3% (active) | -4.12%
CCCn1c(=NC(=O)CCS(=O)(=O)c2ccccc2)sc2cc(S(N)(=O)=O)ccc21 | 1.11% | 32.3% | 31.1% | -13.8%
CCCc1nnc(SCC(=O)Nc2ccc(C(=O)OCC)cc2)o1 | 5.44% | 56.6% (active) | 60.7% (active) | -15.5%
COc1ccc(C(=O)C(C)Oc2cccc(NC(=O)c3cccc([N+](=O)[O-])c3)c2)cc1 (stereo not drawn) | 1.27% | 35.4% | 44.1% (active) | -5.28%
COc1ccc2c(c1)c[n+](C)c1c3cc(OC)c(OC)cc3ccc21 | 12.1% | 58.3% (active) | 56.5% (active) | 68.9% (active)
Cc1ccsc1CNc1ncnc2ccc(-c3c(C)noc3C)cc12 | 54.5% (active) | 37.9% | 28.7% | -142%
Cc1cc([N+](=O)[O-])ccc1NCc1ccc2ccccc2c1 | 1.75% | 43.1% (active) | 38.8% | 2.64%
CC(=O)c1ccc2c(c1)C1C=CCC1C(c1cc3c(cc1Br)OCO3)N2 (stereo not drawn) | 45.6% (active) | 50.3% (active) | 46.1% (active) | 16.9%

SMILES | inhibition [1] | inhibition [2] | inhibition [3] | inhibition [4]
COc1cccc(-c2nc(NCC3CCCO3)c3ccccc3n2)c1O (stereo not drawn) | 31.9% (active) | 64.7% (active) | 59.1% (active) | -15.4%
CN(CC(=O)Nc1ccc(N2CCOCC2)cc1)CC(=O)Nc1ccc(N2CCOCC2)cc1 | 4.02% | 52.1% (active) | 54.2% (active) | -8.87%
Cc1ccc(NC(=O)CSc2nc3[nH]c(=O)cc(O)c3s2)c(Br)c1 | 5.79% | 56.3% (active) | 46.5% (active) | -1.62%
CCc1ccccc1NC(=O)CSc1nnc(Cn2nnc3ccccc32)n1C | 5.04% | 53% (active) | 48.2% (active) | -5.32%
Cc1cccc2cc(C#N)c(SCC(=O)N3CC(=O)Nc4ccccc43)nc12 | 53.7% (active) | 23.3% | 38.1% | 38.5% (active)
COc1cc(OC)cc(C(=O)N[C@H](C(=O)OCC(=O)Nc2ccc3c(c2)OCO3)C(C)C)c1 | 14.4% | 48.1% (active) | 45.9% (active) | -4.48%
Cc1csc(=O)n1CCC(=O)OCC(=O)Nc1ccc(N2CCOCC2)cc1 | -7.54% | 54.1% (active) | 44.2% (active) | -3.02%
Cc1cc(C)c2c(N)c3cccc(C)c3nc2n1 | 30.8% (active) | 105% (active) | 45.8% (active) | 89% (active)
Cc1ccc(NC(=O)[C@H](Cc2c[nH]c3ccccc23)NC(=O)[C@@H]2Cc3ccccc3CN2)c(C)c1 | 78.4% (active) | 3.94% | 71.4% (active) | 77.5% (active)
O=C(COc1ccc2c3c(c(=O)oc2c1)CCCC3)NCCCN1CCOCC1 | 14.4% | 44.6% (active) | 45% (active) | -6.23%
CCCc1nnc2n1N=C(c1ccc(OC)c(OC)c1)CS2 | 4.71% | 38.7% | 26.3% | -24.8%
Cc1ccc(NC(=O)CSc2nsc(SCC(=O)Nc3ccc(C)cc3C)c2C#N)c(C)c1 | 13.3% | 46.1% (active) | 34.5% | -0.96%
CC1=C(n2nnc([N+](=O)[O-])n2)C(c2cccnc2)C(C#N)=C(N)O1 (stereo not drawn) | 6.01% | 17.6% | 21.5% | -0.44%
Cc1ccc(Cl)cc1N1CCN(C(=O)C(C)n2ncn3cccc3c2=O)CC1 (stereo not drawn) | 7.03% | 35.4% | 41.2% | 2.84%
O=C(c1cc(COc2cccc3cnccc23)on1)N1CCCC(CCCO)C1 (stereo not drawn) | 35.4% (active) | 66.4% (active) | 70.5% (active) | 63.5% (active)
O=C(COC(=O)c1ccc(Br)cc1)Nc1ccccc1Br | 9% | 50.5% (active) | 50.1% (active) | 1.81%
COc1ccc(NC(=O)CSC2=C(C#N)C(c3ccco3)C3=C(CCCC3=O)N2)c(OC)c1 (stereo not drawn) | 14% | 55.5% (active) | 52.5% (active) | -14.7%
Cc1cc(=O)oc2cc(OCC(=O)N3CCN(C(=O)C4COc5ccccc5O4)CC3)ccc12 (stereo not drawn) | 21.1% | 49% (active) | 42.1% | -11%
CN(C)c1ccc(NC(=O)CN2CCC(NC(=O)C3CCCCC3)CC2)cc1 | 12.2% | 62.6% (active) | 54.1% (active) | -3.68%
COc1ccc(NC(=O)CN2C(=O)NC3(CCCC3)C2=O)cc1 | -8.92% | 51.2% (active) | 47.5% (active) | -17.1%
Cc1nn(CC(=O)NCCC2=CCCCC2)c(C)c1[N+](=O)[O-] | 17.5% | 48.9% (active) | 41.5% | -0.8%
CC1CCC2(CC1)NC(=O)N(CC(=O)Nc1ccc3c(c1)OCCCO3)C2=O (stereo not drawn) | 10.5% | 46.8% (active) | 44.8% (active) | -7.87%
S=C(Nc1ccc(Br)cc1)Nc1ccc2c(c1)OCCO2 | -74.4% | -51.1% | -27.8% | -71.3%
COc1ccc(C2=Nn3c(nnc3-c3ccncc3)SC2)cc1OC | 24.5% | 48% (active) | 39.6% | -2.76%
CCCc1cc(=O)oc2c(C)c(OCC(=O)NCCCn3ccnc3)ccc12 | -1.87% | 47.8% (active) | 35.9% | -19.5%
O=C(C(=Cc1ccccc1)CN1CCCCC1)c1ccccc1 | 36.4% (active) | 66.8% (active) | 75.1% (active) | 82.8% (active)
